Results with a measured potency or affinity are listed apart.
What follows are molecules tested against NAD-dependent protein deacylase sirtuin-5, mitochondrial (Homo sapiens) (UniProt Q9NXA8) (assay: SIRT5 deacylase inhibitors, dose response, biochemical, fluorescence imaging, cherry-pick, set 6 (AID 720597;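 further: lower AMC signal can also come from blocking the trypsin step; 0% = median of neutral control wells and -100% = median of positive control wells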)). Conditions: Purified SirT5, succinyl-peptide-AMC/trypsin fluorescence; series mostly up to 15 µM; activity change, negative = inhibition: at the top concentration;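 active means fitted half-maximal dose no more than twice the top valid tested dose, for compounds that lower signal; inconclusive means fit invalid, or curve flat with activity between -70 and -30; inactive means potency past limit, curve flat within ±30, or signal increasing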.
Sequence of NAD-dependent protein deacylase sirtuin-5, mitochondrial (Homo sapiens) (Q9NXA8 whole entry, looked up): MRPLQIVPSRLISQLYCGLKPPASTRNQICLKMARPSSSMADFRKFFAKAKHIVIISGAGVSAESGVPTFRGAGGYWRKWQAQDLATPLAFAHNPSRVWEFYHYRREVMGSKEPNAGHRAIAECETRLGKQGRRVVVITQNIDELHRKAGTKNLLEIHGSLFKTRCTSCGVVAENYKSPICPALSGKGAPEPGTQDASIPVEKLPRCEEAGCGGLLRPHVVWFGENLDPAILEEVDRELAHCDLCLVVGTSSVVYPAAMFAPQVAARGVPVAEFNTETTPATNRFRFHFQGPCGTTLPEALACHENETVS

Activity change, negative = inhibition, inactive:
Cc1ccc(S(=O)(=O)Nc2ccc3c(c2)C(=O)N([C@@H](C)CO)C[C@H](C)[C@@H](CN(C)S(=O)(=O)c2ccccc2)OCCCC[C@@H](C)O3)cc1 -1.09%
Cc1ccc(S(=O)(=O)Nc2ccc3c(c2)C(=O)N([C@@H](C)CO)C[C@H](C)[C@@H](CN(C)Cc2ccc(C(F)(F)F)cc2)OCCCC[C@H](C)O3)cc1 -12.4%
Cc1ccc(S(=O)(=O)N(C)C[C@@H]2OCCCC[C@@H](C)Oc3ccc(NS(=O)(=O)c4ccccc4)cc3C(=O)N([C@H](C)CO)C[C@H]2C)cc1 1.8%
C[C@H]1CN([C@@H](C)CO)S(=O)(=O)c2ccc(-c3cccc(F)c3)cc2O[C@@H]1CN(C)C(=O)Nc1cc(F)ccc1F -33.1%
C[C@@H]1CCCCO[C@@H](CN(C)Cc2ccc(C(F)(F)F)cc2)[C@H](C)CN([C@@H](C)CO)C(=O)c2cc(NS(=O)(=O)c3ccccc3)ccc2O1 18%
C[C@H]1CN([C@@H](C)CO)S(=O)(=O)c2ccc(-c3cccc(F)c3)cc2O[C@@H]1CN(C)S(=O)(=O)c1ccc(F)cc1 4.42%
C[C@@H]1CN([C@H](C)CO)C(=O)c2cc(C#CCN(C)C)cnc2O[C@H]1CN(C)Cc1ccncc1 11.4%
Cc1ccc(S(=O)(=O)Nc2ccc3c(c2)C(=O)N([C@H](C)CO)C[C@@H](C)[C@@H](CN(C)S(=O)(=O)c2ccccc2)OCCCC[C@@H](C)O3)cc1 5.85%
CC(=O)N(C)C[C@@H]1Oc2ncc(-c3ccccc3C)cc2C(=O)N([C@H](C)CO)C[C@H]1C -1.22%
Cc1ccc(S(=O)(=O)Nc2ccc3c(c2)C(=O)N([C@@H](C)CO)C[C@H](C)[C@H](CN(C)S(=O)(=O)c2ccccc2)OCCCC[C@@H](C)O3)cc1 5.12%
COc1ccc(S(=O)(=O)N(C)C[C@@H]2OCCCC[C@H](C)Oc3ccc(NS(=O)(=O)c4ccc(F)cc4)cc3C(=O)N([C@H](C)CO)C[C@H]2C)cc1 13.5%
C[C@@H]1CN([C@@H](C)CO)C(=O)Cc2cc(NS(=O)(=O)c3ccc(F)cc3)ccc2O[C@@H]1CN(C)C(=O)NC1CCCCC1 -20.9%
C[C@H](CO)N1C[C@H](C)[C@H](CN(C)Cc2ccc(Oc3ccccc3)cc2)Oc2ccc(NC(=O)CCCCCC(=O)Nc3ccccc3N)cc2CC1=O -15.1%
COCCOC(=O)N1C(=O)[C@@]2(c3cc(C#CCCO)ccc31)[C@H](c1ccccc1OCCO)N1[C@H](c3ccccc3)[C@H](c3ccccc3)OC(=O)[C@H]1[C@@H]2C(=O)N1CCN(c2ncccn2)CC1 -16.8%
C[C@H]1CN([C@@H](C)CO)S(=O)(=O)c2ccc(-c3cccc(F)c3)cc2O[C@H]1CN(C)S(=O)(=O)c1ccc(F)cc1 7.74%
COc1ccccc1-c1ccc2c(c1)O[C@@H](CN(C)S(=O)(=O)c1ccc(F)cc1)[C@@H](C)CN([C@H](C)CO)S2(=O)=O 13.8%
O=C(C[C@H]1CC[C@H]2[C@@H](COC[C@@H](O)CN2Cc2cccc(Cl)c2)O1)N1CCCCC1 20.1%
C[C@H](CO)N1C[C@H](C)[C@H](CN(C)S(=O)(=O)c2ccc(Cl)cc2)OCCCC[C@H](C)Oc2ccc(NS(=O)(=O)c3ccc(F)cc3)cc2C1=O -7.61%
COc1ccc(S(=O)(=O)Nc2ccc3c(c2)CC(=O)N([C@@H](C)CO)C[C@@H](C)[C@H](CN(C)CC2CCCCC2)O3)cc1 -30.6%
C[C@H](CO)N1C[C@H](C)[C@@H](CN(C)Cc2ccc(C(F)(F)F)cc2)OCCCC[C@H](C)Oc2ccc(NS(=O)(=O)c3ccc(Cl)cc3)cc2C1=O -16.8%
Cc1ccc(S(=O)(=O)Nc2ccc3c(c2)C(=O)N([C@H](C)CO)C[C@@H](C)[C@H](CN(C)Cc2ccc(Cl)c(Cl)c2)OCCCC[C@H](C)O3)cc1 0.114%
C[C@@H]1CN([C@H](C)CO)C(=O)c2c(c3ccccc3n2C)-c2ccccc2CO[C@H]1CN(C)Cc1cccc2c1OCCCO2 -1.05%
CC(C)(C)NC(=O)CSc1nnc(-c2ccco2)n1-c1ccccc1 -10.4% [at 16 µM]
CN(C[C@H]1[C@@H](c2ccc(C3=CCCC3)cc2)[C@@H](CO)N1CCC(F)(F)F)S(C)(=O)=O 41.9%
COc1ccc(NC(=O)N(C)C[C@@H]2Oc3cc(C#CCC(C)C)ccc3S(=O)(=O)N([C@H](C)CO)C[C@H]2C)cc1 13.2%
COc1ccc(S(=O)(=O)Nc2ccc3c(c2)C(=O)N([C@H](C)CO)C[C@H](C)[C@@H](CN(C)Cc2ccc(C(F)(F)F)cc2)OCCCC[C@H](C)O3)cc1 -11.4% [at 7.5 µM]
C[C@H](CO)N1C[C@H](C)[C@@H](CN(C)S(=O)(=O)c2ccccc2)Oc2c(cccc2N(C)C)C1=O 2.92%
CCN(C[C@H]1[C@@H](c2ccc(-c3ccccc3F)cc2)[C@@H](CO)N1C(C)=O)C(C)=O -4.98%
C[C@@H]1CN([C@H](C)CO)S(=O)(=O)c2ccc(C#C[C@@H](C)O)cc2O[C@H]1CN(C)Cc1ccc(-c2ccccc2)cc1 -7.21%

Source: PubChem BioAssay AID720597 (Broad Institute, 2013)
